Where a name gives a salt, the structure may show the parent alone. ± gives the standard deviation of the averaged measurements.
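Further: End-point A600 read in BHI broth at 37 °C with 2% DMSO, inhibition computed as (1 − OD with compound plus ceftriaxone ÷ OD with ceftriaxone only) × 100.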

The test has as its system Listeria monocytogenes 10403S. As to the kind of experiment: growth inhibition relative to ceftriaxone-alone control; higher = stronger potentiation of ceftriaxone growth inhibition. As to conditions: 10 µM; ceftriaxone 1 ug/ml; 12 h.
For `CNC(=O)c1cncc(/C=C/c2ccccc2C)c1`, the growth inhibition was 25.3 ± 14%.
The result for `O=C1Nc2ccccc2/C1=C1/Nc2ccccc2C1=O` [Indirubin] reads -11.4 ± 11%.
Consider `COc1cccc(-n2cnc3c(N/N=C/c4ccncc4)ncnc32)c1`, for which the growth inhibition is -10.6 ± 15%.
The result for `COc1cc2ncn(-c3cc(OCc4ccccc4C(F)(F)F)c(C(N)=O)s3)c2cc1OC` reads -2.24 ± 0.56%.
With `CC(C)COC(=O)c1ccc2c(c1)/C(=C/Nc1ccc(S(N)(=O)=O)cc1)C(=O)N2` the figure was -6.41 ± 14%.
As for `COC(=O)c1sc(-n2cnc3cc(OC)c(OC)cc32)cc1OCc1ccccc1C(F)(F)F`, the growth inhibition came out at 0.599 ± 0.69%.
The result for `COc1cc2c(cc1Nc1nc(N3CCc4ccccc43)c3cc[nH]c3n1)N(C(=O)CN(C)C)CC2` reads 7.28 ± 0.39%; that for `Fc1cccc(COc2ccc(Nc3ncnc4cc(-c5ccc[nH]5)sc34)cc2Cl)c1`, 7.47 ± 4%; that for `CN1CCC(C(=O)Nc2n[nH]c3nc(-c4ccc(O)cc4)c(Br)cc23)CC1`, -3.78 ± 12%.
With `O=C1Nc2ccc(C(=O)c3ccco3)cc2C1=Cc1cc(Cl)c(O)c(Cl)c1` the figure was 13.9 ± 4.5%; with `CCn1c(-c2nonc2N)nc2cnc(Oc3cccc(NC(=O)c4ccc(OCCN5CCOCC5)cc4)c3)cc21`, 0.09 ± 1.7%; with `COc1cc(Nc2ncc(-c3ccccc3)o2)cc(OC)c1OC`, 1.14 ± 0.11%.
With `COc1cc2/c(=N/c3ccc(Br)cc3F)nc[nH]c2cc1OCC1CCN(C)CC1` [Vandetanib (Zactima)], the growth inhibition is 24.2 ± 29%.
The result for `C#Cc1cccc(Nc2ncnc3cc(OCCOC)c(OCCOC)cc23)c1` [Erlotinib HCl] reads 18.6 ± 18%; that for `CCn1c(-c2nonc2N)nc2c(C#CC(C)(C)O)ncc(OC3CCNCC3)c21`, 77 ± 1.4%.
On to `Cc1ccc(NC(=O)c2ccc(CN3CCN(C)CC3)cc2)cc1Nc1nc(-c2cccnc2)cs1` [Masitinib (AB1010)], for which the growth inhibition worked out at 36.7 ± 26%.
Take `CN(c1ccc(NC(=O)NCCN2CCOCC2)cc1)c1ccnc(Nc2ccc(CS(C)(=O)=O)cc2)n1`: the growth inhibition is -5.31 ± 3%.
For the compound `NS(=O)(=O)c1ccc(N/N=C2\C(=O)Nc3ccc(-c4cnco4)cc32)cc1`, the growth inhibition amounted to 0.00978 ± 0.57%.
As for `CC(C)c1cnn2c(NCc3ccccc3)cc(NCCCCCCN)nc12`, the growth inhibition turned out to be 102 ± 5.9%.
On to `O=C(NOC[C@H](O)CO)c1ccc(F)c(F)c1Nc1ccc(I)cc1F`, for which the growth inhibition amounted to 78.4 ± 6.9%.
Regarding `CC(C)c1ccc(Nc2nccc(-c3cnn4ncccc34)n2)cc1`, the growth inhibition was -0.923 ± 0.22%.
With `NCc1ccc(-n2c(-c3nonc3N)nc3cnccc32)cc1` the figure was -4.5 ± 3.6%; with `O=C(NCC1CC1)c1ccc(-c2cccc(C(=O)NC3CC3)c2)cc1`, -0.0355 ± 1.1%.
The result for `COc1cc(Nc2nccc(Nc3ccc4c(C)n[nH]c4c3)n2)cc(OC)c1OC` reads -7.71 ± 14%.
In the case of `c1ccc(COc2ccc(Nc3ncnc4ccc(-c5ccco5)cc34)cc2)cc1`, the growth inhibition was -9.94 ± 12%.
With `CO[C@H]1C[C@@H]2CC[C@@H](C)[C@@](O)(O2)C(=O)C(=O)N2CCCC[C@H]2C(=O)O[C@H]([C@H](C)C[C@@H]2CC[C@@H](OC(=O)C(C)(CO)CO)[C@H](OC)C2)CC(=O)[C@H](C)/C=C(\C)[C@@H](O)[C@@H](OC)C(=O)[C@H](C)C[C@H](C)/C=C/C=C/C=C/1C` [Temsirolimus (Torisel)], the growth inhibition was 19.8 ± 59%.
The result for `Cc1cc(Cl)cc2c1NC(=O)C2=NNc1ccc(S(N)(=O)=O)cc1` reads -9.29 ± 7.3%; that for `COc1cc2nccc(Oc3ccc(NC(=O)NC4CC4)c(Cl)c3)c2cc1C(N)=O` [E7080 (Lenvatinib)], 5.83 ± 14%; that for `O=C(Nc1cccc(Nc2ncc(Br)c(NCCc3cnc[nH]3)n2)c1)N1CCCC1`, 9.34 ± 13%.
Take `CNC(=O)c1sc(-n2cnc3cc(OC)c(OC)cc32)cc1OCc1ccccc1C(F)(F)F`: the growth inhibition was -11 ± 18%.
The result for `C=CC(=O)Nc1cc2c(Nc3ccc(F)c(Cl)c3)ncnc2cc1OCCCN1CCOCC1` [CI-1033 (Canertinib)] reads 21.5 ± 6.1%.
In the case of `NC(=O)c1cccc(Nc2nccc(Nc3cccc(F)c3)n2)c1`, the growth inhibition was -4.52 ± 12%.
Regarding `NS(=O)(=O)c1cccc(N/C=C2\C(=O)Nc3ccccc32)c1`, the growth inhibition is -6.18 ± 1%.
The result for `COc1cc(Nc2ncc3c(n2)-c2ccc(Cl)cc2C(c2c(F)cccc2OC)=NC3)ccc1C(=O)O` reads 43 ± 37%.
Consider `COc1cc2ncn(-c3cc(O[C@@H](C)c4ccccc4Cl)c(C(N)=O)s3)c2cc1OC`, for which the growth inhibition is -12.3 ± 4.7%.
As to `COC(=O)Nc1nc2cc(Oc3ccc(NC(=O)Nc4cccc(Br)c4)cc3)ccc2[nH]1`, the growth inhibition was -0.0344 ± 20%.
With `CNC(=O)c1cc(Oc2ccc(NC(=O)Nc3cc(C(C)(C)C)nn3-c3ccc4ncccc4c3)c(F)c2)ccn1` [DCC-2036 (Rebastinib)] the figure was 21 ± 0.51%.
In the case of `Clc1ccc(Nc2nnc(Cc3ccncc3)c3ccccc23)cc1` [Vatalinib 2HCl (PTK787)], the growth inhibition was 24.8 ± 20%.

Source of the values: the supplement of paper PMC5641865, “A screen for kinase inhibitors identifies antimicrobial imidazopyridine aminofurazans as specific inhibitors of the Listeria monocytogenes PASTA kinase PrkA” (The Journal of Biological Chemistry, 2017).
